Data: PubChem BioAssay AID2314 (National Center for Advancing Translational Sciences (NCATS), 2010)
The campaign covered roughly 300,000 compounds. About 37,000 (12%) were called active. The sample holds actives, similar compounds and a random draw of the others, so the mix is not that of the screen. A number with no mark means an inactive call. Cut-off read from the data, not from the text of the source: active = max response mostly above about 13% (no sharp cut-off); inactive = mostly below about 14%.

Test: Cycloheximide Counterscreen for Small Molecule Inhibitors of Shiga Toxin; note: read at 38.3 µM for the half of the compounds with a filed dose; 0% is about no effect
Conditions: cell reporter, cycloheximide protein synthesis inhibition counterscreen; stronger effect = higher value

Compound	max response
O=C(c1ccc(OC2CCN(C(=O)c3cccnc3)CC2)cc1)N1CCCCCC1	-1.68%
CCOC(=O)c1ccc(NC(=O)CSc2ncccn2)cc1	26.6% (active)
CC(C)NC(=S)NN=C1CCCCCCCCCCC1	16.4%
CCN(CCNC(=O)C1=C(C)C(=O)OC12CCC(C)CC2)c1ccccc1 (stereo not drawn)	3.3%
COc1ccc(S(=O)(=O)NCC(=O)NC2CC2)cc1OC	-2.51%
Cc1ccc(N=C2NC(=O)c3cccc([N+](=O)[O-])c32)cc1	37.1% (active)
Cc1ccc(Nc2nc(C)cc(C)c2C(N)=O)cc1	-4.97%
CC(C)C(=O)Nc1c(O)c2ccccc2[nH]c1=O	-0.723%
CCC(C)(C)NC(=O)CN(Cc1cccs1)C(=O)CNS(=O)(=O)c1ccc(F)cc1	1.08%
O=C(c1cnn2ccccc12)N1CCc2ccccc21	66.5% (active)
O=C(c1ccc2c(c1)OCO2)N1CCOCC1	-3.42%
COc1ccc(Cl)cc1NC(=O)[C@@H]1CCCN1C(=O)c1cccs1	4.64%
CONc1nc2nonc2nc1NOC	-2.64%
CCn1c(SCC(=O)NC2CC2)nnc1-c1ccccc1OC	-2.41%
Cc1cccc(CN2CCC(CNC(=O)Nc3ccc(F)c(Cl)c3)CC2)c1	0.642%
Cc1ccc(-n2c(O)c(C=Nc3ccc(S(=O)(=O)Nc4ncccn4)cc3)c3ccccc3c2=O)cc1C	9.64%
O=C(Nc1ccnc(-c2ccncc2)n1)c1cccs1	-2.6%
CN(C)CCCn1c(=O)n(Cc2ccccc2)c(=O)c2c3c(sc21)CCCCC3	-4.51%
COc1cc(/C=N\Nc2nc(-c3cccs3)c(NC(C)=O)s2)ccc1O	17.1% (active)
Cc1cc(C)nc(NC(=O)c2cccc([N+](=O)[O-])c2)c1	-2.71%
CC(=O)N1CCN(CC(C)(C)NS(=O)(=O)c2ccc(C)cc2)CC1	-1.04%

Compound	max response
Cc1ccc(-c2csc(NC3OC(=O)c4ccccc43)n2)cc1 (stereo not drawn)	21.8% (active)
CCc1ccc(NC2Nc3cc(C)nn3S2)cc1 (stereo not drawn)	49.2% (active)
COc1cccc(CCNC(=O)c2cccc(NC(=O)C3=C(C)OCCS3)c2)c1	12%
CN(Cc1ccccn1)Cc1nc(-c2ccc(Cl)cc2)no1	20% (active)
S=C(NCCCc1ccccc1)Nc1ccc(Br)cc1	9.21%
O=C(NCc1cc(C(F)(F)F)cc(C(F)(F)F)c1)C1CC(c2cccc(F)c2)=NO1 (stereo not drawn)	-1.65%
CCOC(=O)/C(=N\Nc1ccccc1[N+](=O)[O-])c1csc(Nc2ccccc2)n1	11.6%
Cc1c(Cl)cccc1NC(=O)CCC(=O)N/N=C/c1ccco1	-1.66%
COc1cc(C2CC(=O)c3cnc(NC(C)=O)nc3C2)cc(OC)c1OC (stereo not drawn)	-4.71%
CCOc1ccc(N(CC(=O)NCCOc2ccccc2OC)S(=O)(=O)c2ccccc2)cc1	1.62%
CC(=O)Nc1ccc(NC(=O)CCCNC(=O)c2ccc(Cl)cc2)cc1	-0.304%
CS(=O)(=O)n1nc(-c2ccccc2)nc1NCc1ccco1	13.9%
C=CCOc1cccc(CNCc2cccnc2)c1	1.07%
COc1ccc(C(=O)N2CCCCC2C(=O)Nc2ccc(-n3nc(C)cc3C)cc2)o1 (stereo not drawn)	-1.42%
COc1ccccc1N1CCN(C(=O)CSc2ncnc3c2cnn3-c2ccc(C)c(C)c2)CC1	44.7% (active)
CSc1ncccc1C(=O)OCC(=O)N1CCOCC1	-5.04%
Cc1csc(NC(=O)NC2(C(F)(F)F)Oc3ccccc3O2)n1	1.16%
CCC(=O)Nc1ccc2nc(C)n(Cc3ccccc3Cl)c(=O)c2c1	-0.377%
Cc1ccc(NS(=O)(=O)c2c(C)[nH]c(C)c2C(=O)N2CCCCC2)c(C)c1	18%
Cc1ccccc1OCCC(=O)OCC(=O)NC(C)c1ccccc1 (stereo not drawn)	1.95%
COc1ccc(-c2c(-c3ccc(OC)cc3O)nc(C)nc2C(F)(F)F)cc1	-2.37%

Compound	max response
COC(=O)CCc1ccccc1S(=O)(=O)N(CCC(=O)OC)Cc1ccccc1	-11%
O=C(Nc1cccnc1)c1ccc(Cl)c([N+](=O)[O-])c1	11.1%
COC(=O)CSc1nc(C2CC2)nc2ccccc12	-1.2%
O=C(c1ccc(Cl)c(S(=O)(=O)N2CCCCC2)c1)N1CCCCCC1	-2.78%
C=CCn1c(=O)c(C(=O)NCc2ccc3c(c2)OCO3)c(O)c2ccccc21	-4.21%
O=C(CN1CCN(c2nc(-c3ccccc3)cs2)CC1)NCc1ccc2c(c1)OCO2	-2.7%
O=C1NC(c2ccncc2)Nc2sc3c(c21)CCCC3 (stereo not drawn)	26.5% (active)
O=C(NCc1ccncc1)C1CCN(C(=O)c2cccc(Cl)c2)CC1	-4.47%
Cc1ccc2oc(C(=O)N3CCN(C)C[C@@H]3C(C)C)c(C)c2c1	22.3% (active)
CC(NC(=O)Cn1cc(C(F)(F)F)cc(Cl)c1=O)c1ccccc1 (stereo not drawn)	11.8%
O=C(CNC(=O)c1ccccc1)NCC(=O)OCc1ccc(Cl)cc1	-2.96%
COc1ccc(S(=O)(=O)N(C)CC(=O)Nc2ccc3c(c2)OCCO3)cc1OC	18.2% (active)
CSCC[C@H](NC(=O)N1CCn2c1nc1ccccc12)C(=O)NC1CCCCC1	19.4%
COc1ccc(C(=O)NC(=S)Nc2ccccc2N2CCN(S(C)(=O)=O)CC2)cc1OC	-0.375%
CCCC(=O)Nc1ccc2c(c1)nc1n2CCSC1	24.1% (active)
Cc1cc(Cl)ccc1C(=O)C1CCCN(C(=O)CCN2CCCO2)C1 (stereo not drawn)	-2.88%
Cc1c(C(=O)N(C)CCc2cnn(C)c2)oc2c(F)cccc12	-2.99%
O=C(COC(=O)CCC(=O)c1cccs1)NCc1ccco1	1.52%
CC(N=Cc1nc(-c2ccccc2)oc1O)c1ccccc1 (stereo not drawn)	35.7% (active)
CCc1nnc(NC(=O)CCC(=O)O)s1	-1.47%
CC(C)(C)NC(=O)CN(Cc1cccs1)C(=O)CNS(=O)(=O)c1ccccc1	15.6% (active)
